Results: PubChem BioAssay (EPA / NIEHS)
“And” between values parts separate entries of the source, which are not always exact repeats. Equal entries are not always repeated. Records with an inconclusive call do not appear. The source made the active and inactive calls. How the source made its calls, unless noted: active means hit-call score of the fitted dose curve at least 0.9, where 1 is the maximum; inactive means score below 0.9.

Legend:
[1] = ACEA_ER_80hr: ACEA Biosciences xCELLigence Real-Time Cell Analysis on Estrogen Receptor Agonism for Proliferation (AID 2282667; active means hit-call score of the fitted dose curve at least 0.9, where 1 is the maximum); details: T47D proliferation, impedance (xCELLigence), 80 h
How it was run: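 Real-time electrical impedance tracked growth of the human breast line T47D, with the 80 h post-dosing value used. Dosing spanned eight 1:4 steps down from a 100 uM final top concentration, run in duplicate.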

[2] = APR_HepG2_CellCycleArrest_24hr: Apredica 24-hour HepG2 Assay for Cell Cycle Arrest (AID 2282905); details: imaging, actives raise or lower the signal;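 further: cell cycle arrest scored as ratio of 2N to 4N nuclear DNA content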
How it was run: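 HepG2 cells were exposed to compounds at 0.39–200 uM (ten concentrations, duplicate) in 0.5% v/v DMSO for 24 hr. After formaldehyde fixation and Triton permeabilization, Hoechst 33342-stained nuclei were imaged at 20x; DNA content was quantified, with bidirectional fitting against DMSO.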

[3] = APR_HepG2_CellLoss_24hr: Apredica 24-hour HepG2 Assay for Cell Loss (AID 2282908); details: high-content imaging;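 on AC50: fit in both directions so a hit may be cell loss or gain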
How it was run: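 Compounds were tested at 0.39–200 uM in duplicate with 0.5% v/v DMSO final. Cells were then fixed in 3.7% formaldehyde, Hoechst 33342 nuclei were imaged at 20x by HCS, and cell number was fitted bidirectionally against DMSO.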

[4] = APR_HepG2_MicrotubuleCSK_24hr: Apredica 24-hour HepG2 Assay for Microtubule CSK Stabilty (AID 2282909); details: HepG2 microtubule cytoskeleton imaging, actives raise or lower the signal
How it was run: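 HepG2 cells exposed 24 h to compounds at 0.39–200 uM (duplicate, 0.5% v/v DMSO final), then fixed, permeabilized and immunostained for alpha-tubulin with Hoechst 33342. Cytoskeleton imaged at 20x; bidirectional fit versus DMSO baseline.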

[5] = APR_HepG2_MitoticArrest_24hr: Apredica 24-hour HepG2 Assay for Mitotic Arrest (AID 2282910); details: high-content imaging, actives raise or lower the signal
How it was run: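 Compounds are dosed onto HepG2 cells across ten concentrations up to 200 uM for 24 hr. Cells are then fixed in 3.7% formaldehyde, permeabilised, and labelled for phospho-histone H3 and nuclei; images are scored by cell cycle analysis and fitted bidirectionally relative to DMSO.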

[6] = APR_HepG2_MitoMembPot_24hr: Apredica 24-hour HepG2 Assay for Mitochondrial Membrane Potential (AID 2282911); details: imaging, actives raise or lower the signal
How it was run: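 Cells are dosed for 24 hr across 0.39 to 200 uM with solvent held at 0.5% DMSO. They are then stained with 250 nM MitoTracker Red CMXRos for 30 min, fixed in 3.7% formaldehyde and imaged.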

[7] = APR_HepG2_p53Act_24hr: Apredica 24-hour HepG2 Assay for p53 Activation (AID 2282913); details: high-content imaging, actives raise or lower the signal;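 further: p53 protein immunofluorescence averaged per cell in HepG2 with Hoechst nuclei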
How it was run: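 Human HepG2 liver cells; 24 hr cpd treatment, 0.39–200 uM, 0.5% DMSO final. Fixed in 3.7% formaldehyde, permeabilized with 0.5% Triton X-100, stained with anti-p53/Cy5 plus Hoechst 33342. Six images per well at 20x; gain or loss vs DMSO.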

[8] = APR_HepG2_CellCycleArrest_72hr: Apredica 72-hour HepG2 Assay for Cell Cycle Arrest (AID 2282914); details: high-content imaging, actives raise or lower the signal
How it was run: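 Read-out is Hoechst-stained nuclear DNA content measured by automated fluorescence imaging (20x, six images per well), fitted in both directions relative to DMSO. Human HepG2 liver cells received 0.39–200 uM compound for 72 hr at 0.5% v/v DMSO.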

[9] = APR_HepG2_CellLoss_72hr: Apredica 72-hour HepG2 Assay for Cell Loss (AID 2282915); details: high-content imaging
How it was run: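 Cell number comes from Hoechst 33342-labelled nuclei, imaged at 20x after 3.7% formaldehyde fixation. Dosing was 0.39–200 uM, ten concentrations in duplicate, 0.5% DMSO final, for 72 h. Bidirectional fit relative to DMSO baseline.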

[10] = APR_HepG2_P-H2AX_72hr: Apredica 72-hour HepG2 Assay for H2AX Phosphorylation (AID 2282916); details: imaging, actives raise or lower the signal;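 further: phospho-histone H2A.x immunostain intensity per cell marking DNA damage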
How it was run: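 HepG2 human liver cells were exposed for 72 hr to compounds at 0.39–200 uM (10 concentrations, duplicate per plate) in 0.5% v/v DMSO. Fixed, permeabilized cells were immunolabeled for phospho-histone H2A.x with Hoechst 33342 and imaged by HCS fluorescence; bidirectional fit versus DMSO.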

[11] = APR_HepG2_MitoMembPot_72hr: Apredica 72-hour HepG2 Assay for Mitochondrial Membrane Potential (AID 2282917); details: imaging, actives raise or lower the signal
How it was run: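 Membrane potential read by MitoTracker Red CMXRos (250 nM, 30 min, pre-fixation) fluorescence imaging of HepG2 after 72 hr exposure. Ten concentrations, 0.39–200 uM, duplicate wells, 0.5% DMSO; fitted in both directions against DMSO baseline.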

[12] = APR_HepG2_MicrotubuleCSK_72hr: Apredica 72-hour HepG2 Assay for Microtubule CSK Stabilty (AID 2282919); details: HepG2 microtubule cytoskeleton, high-content imaging, actives raise or lower the signal
How it was run: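 Read-out is tubulin fluorescence intensity from high-content imaging of HepG2 cells, with nuclei identified by Hoechst 33342. Treatment lasts 72 h at 0.39–200 uM, and curves are fitted bidirectionally against the DMSO negative control.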

[13] = APR_HepG2_P-H2AX_24hr: Apredica 24-hour HepG2 Assay for H2AX Phosphorylation (AID 2282920); details: high-content imaging, actives raise or lower the signal
How it was run: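 HepG2, 24 hr, cpd 0.39–200 uM (10 conc, duplicate), DMSO 0.5% v/v final. Fix 3.7% formaldehyde, Triton X-100 permeabilize, anti-phospho-H2A.x 1:200 + Hoechst 2 ug/mL. Imaged, bidirectional fit vs DMSO.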

[14] = APR_HepG2_StressKinase_24hr: Apredica 24-hour HepG2 Assay for Stress Kinase (AID 2282922); details: HepG2 stress kinase (phospho-c-Jun) imaging, actives raise or lower the signal
How it was run: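 HepG2, 24 hr dosing, 0.39–200 uM in duplicate, 0.5% DMSO; formaldehyde fix (3.7%), 0.5% Triton X-100; anti-phospho-c-Jun + Cy3 secondary, Hoechst counterstain; ArrayScan imaging; bidirectional curve fit vs DMSO baseline.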

[15] = APR_HepG2_p53Act_72hr: Apredica 72-hour HepG2 Assay for p53 Activation (AID 2282923); details: high-content imaging, actives raise or lower the signal;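 further: average cellular p53 protein immunofluorescence intensity in HepG2 cells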
How it was run: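 Cells were dosed for 72 hr with compounds at 0.39–200 uM in duplicate (final DMSO 0.5% v/v), then fixed in 3.7% formaldehyde, permeabilized with Triton X-100 and immunostained for p53 (Cy5) with Hoechst 33342 nuclear counterstain.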

[16] = APR_HepG2_MitoMass_72hr: Apredica 72-hour HepG2 Assay for Mitochondrial Mass (AID 2282924); details: high-content imaging, actives raise or lower the signal;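 further: MitoTracker Red CMXRos stain intensity per cell imaged as mitochondrial mass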
How it was run: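 HepG2, 72 hr cmpd, 10 conc 0.39–200 uM in dup, DMSO 0.5% v/v. MitoTracker Red CMXRos 250 nM 30 min pre-fix; formaldehyde 3.7% fix 30 min RT. HCS imaging, gain/loss fit vs DMSO.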

[17] = APR_HepG2_MitoticArrest_72hr: Apredica 72-hour HepG2 Assay for Mitotic Arrest (AID 2282918); details: high-content imaging, actives raise or lower the signal
How it was run: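 Read-out is phospho-histone H3 immunofluorescence with Hoechst nuclear segmentation, imaged at 20x. Human HepG2 liver cells received ten concentrations (0.39–200 uM, final DMSO 0.5% v/v) for 72 hr before fixation. Gain or loss of signal was fitted relative to DMSO.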

[18] = APR_HepG2_StressKinase_72hr: Apredica 72-hour HepG2 Assay for Stress Kinase (AID 2282921); details: HepG2 stress kinase (phospho-c-Jun) imaging, actives raise or lower the signal
How it was run: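 Cells were exposed for 72 h to ten concentrations (0.39–200 uM, duplicate) at 0.5% v/v DMSO final, then fixed with 3.7% formaldehyde, permeabilized and immunostained for phospho-c-Jun (Cy3 secondary) with Hoechst nuclear counterstain.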

[19] = APR_HepG2_MitoMass_24hr: Apredica 24-hour HepG2 Assay for Mitochondrial Mass (AID 2282912); details: high-content imaging, actives raise or lower the signal
How it was run: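 Human HepG2 liver cells were exposed for 24 hr to compounds at 0.39–200 uM (duplicates, 0.5% v/v DMSO final). They were stained live with 250 nM MitoTracker Red CMXRos for 30 min, fixed in 3.7% formaldehyde, and imaged by HCS fluorescence; signals were fitted bidirectionally against DMSO.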

Measured: AC50

CCCOC(=O)c1ccc(O)cc1
active: [1] 2.7 µM
inactive: [2] | [3] | [4] | [5] | [6] | [7] | [8] | [9] | [10] | [11] | [12] | [13] | [14] | [15] | [16]

C#C[C@]1(O)CC[C@H]2[C@@H]3CCC4=CC(=O)CC[C@@H]4[C@H]3CC[C@@]21C
active: [1] 3.95 nM and 5.39 nM and 91.8 nM
inactive: [2] | [3] | [4] | [5] | [6] | [7] | [8] | [9] | [10] | [11] | [12] | [13] | [14] | [16]

Nc1cccc2c(N)cccc12
active: [3] 51.8 µM | [5] 70.1 µM | [7] 96.2 µM | [9] 83.1 µM | [10] 36.4 µM | [11] 17.3 µM | [17] 77 µM | [13] 42.9 µM | [18] 39.9 µM | [15] 67.5 µM
inactive: [1] | [2] | [4] | [6] | [8] | [12] | [14] | [16]

CCCCOCCO
inactive: [1] | [2] | [3] | [4] | [5] | [6] | [19] | [7] | [8] | [9] | [10] | [11] | [12] | [13] | [14] | [16]

CC(O)CO (stereo not drawn)
inactive: [1] | [2] | [3] | [4] | [5] | [6] | [19] | [7] | [8] | [9] | [10] | [11] | [12] | [13] | [14] | [16]

CCc1ccc(CCOc2ccc(CC3SC(=O)NC3=O)cc2)nc1 (stereo not drawn)
inactive: [1] | [4] | [5] | [6] | [7] | [11] | [12] | [13] | [14] | [15]
active: [2] 30.6 µM | [3] 110 µM | [8] 94.4 µM | [9] 112 µM | [10] 103 µM | [17] 103 µM | [16] 57.6 µM
